# Pol kappa inh-1: qHTS for Inhibitors of Polymerase Kappa | DNA polymerase kappa (Homo sapiens), Q9UBT6 | hit rate 0.53% among 400,000 | Potency, µM (top dose mostly 107 µM), most hits filed as inhibitors | purified Pol kappa, fluorescent DNA synthesis assay, 10 min | AID 588579, 2011
#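 Kinetic fluorescence screen: compound preincubated 15 min RT with 10 nM enzyme; 50 nM substrate (final) initiates; reads at 0/10 min.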
# WRN helicase inh: qHTS for Inhibitors of WRN Helicase; Bifunctional 3'-5' exonuclease/ATP-dependent helicase WRN (Homo sapiens), Q14191; Potency, µM (series often up to 114 µM), actives largely listed as inhibitors; hit rate 0.46% among 360,000; WRN helicase unwinding, fluorescent forked duplex, kinetic; further: nearly all actives have a fitted effect of over 55% in size
#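 WRN at 20 nM final was preincubated with compound for 15 min at room temperature; reaction started with 100 nM forked duplex oligonucleotide carrying fluorophore and quencher plus 2 mM ATP (final). Unwinding followed kinetically by red fluorescence (ex 525/em 598 nm).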
# FEN1 inh-1: qHTS Assay for the Inhibitors of Human Flap endonuclease 1 (FEN1); Potency, µM (series often up to 114 µM), actives largely listed as inhibitors; hit rate 0.35% among 390,000; Recombinant FEN1 flap cleavage, fluorescence, 15 min; further: nearly all actives have a fitted effect of over 65% in size
#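 FEN1 at 10 nM, compound pretreatment for 15 min (room temperature), 50 nM final substrate to initiate; endpoint reads at 0 and 15 min; DMSO-only plates used as vehicle background.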
# POLB inh: qHTS Assay for Inhibitors of DNA Polymerase Beta; P06746; Pol beta primer extension/strand displacement, fluorescence kinetic; Potency, µM (highest dose often 114 µM), usual class: inhibitors; hit rate 1.3% among 340,000; AID 485314, 2010
#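 Homogeneous kinetic assay of primer extension and strand displacement by 10 nM Pol beta, preincubated 15 min at room temperature with compound before 50 nM substrate (final) was added. Read at 0 and 10 min; four-parameter Hill fit.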
# Pol eta inh-1: qHTS for Inhibitors of Polymerase Eta; DNA polymerase eta (Homo sapiens), Q9Y253; recombinant Pol eta, fluorescent DNA replication assay; Potency, µM (series often up to 114 µM), hits mostly inhibitors; hit rate 1.2% among 390,000; AID 588591, 2011
# Target sequence (Q9Y253 whole entry, looked up): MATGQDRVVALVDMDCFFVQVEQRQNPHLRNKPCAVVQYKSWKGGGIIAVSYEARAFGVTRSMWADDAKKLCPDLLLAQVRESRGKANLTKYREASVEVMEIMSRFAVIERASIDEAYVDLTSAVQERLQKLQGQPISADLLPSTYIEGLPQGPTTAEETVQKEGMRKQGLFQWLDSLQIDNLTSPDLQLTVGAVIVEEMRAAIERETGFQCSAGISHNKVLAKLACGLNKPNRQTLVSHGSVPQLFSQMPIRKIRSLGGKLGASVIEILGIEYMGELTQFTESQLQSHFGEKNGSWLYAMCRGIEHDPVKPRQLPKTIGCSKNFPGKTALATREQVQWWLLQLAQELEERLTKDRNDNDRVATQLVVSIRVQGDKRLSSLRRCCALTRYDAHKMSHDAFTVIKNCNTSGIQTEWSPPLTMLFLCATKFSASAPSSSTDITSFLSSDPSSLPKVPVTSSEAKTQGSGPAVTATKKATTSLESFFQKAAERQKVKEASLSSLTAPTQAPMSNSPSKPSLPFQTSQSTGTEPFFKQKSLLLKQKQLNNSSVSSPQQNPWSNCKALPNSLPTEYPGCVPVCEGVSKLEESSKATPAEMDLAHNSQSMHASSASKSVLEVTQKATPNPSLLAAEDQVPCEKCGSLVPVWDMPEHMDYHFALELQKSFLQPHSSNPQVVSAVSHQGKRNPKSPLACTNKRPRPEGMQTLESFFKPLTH
#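 Pol eta at 10 nM preincubated with compounds 15 min at room temperature; reaction started with fluorescent substrate (50 nM final) and read kinetically at 0 and 10 min.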
# POLI inh: qHTS for Inhibitors of Polymerase Iota; DNA polymerase iota (Homo sapiens), Q9UNA4; Pol iota fluorescent replication assay, 10 min; Potency, µM (top dose mostly 115 µM), usual class: inhibitors; hit rate 1% among 390,000
#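 Fluorescent replication assay read twice, at 0 min and 10 min after adding 50 nM (final) substrate. Enzyme (10 nM) and compounds were first incubated 15 min at room temperature; enzyme-free buffer wells were negative controls.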
# PGK validate: qHTS for inhibitors of Phosphogylcerate Kinase: Hit Validation Screen | shares compounds with Pol kappa inh-1 | TbPGK coupled GAPDH assay, Kinase-Glo luminescence | Potency, µM (top dose mostly 57.5 µM), actives largely listed as inhibitors | hit rate 79% among 500 | AID 686980, 2013; further: nearly all actives have a fitted effect of over 65% in size
# POLI cherry-pick: qHTS for Inhibitors of Polymerase Iota: Confirmatory Assay for Cherry-picked Compounds; shares compounds with Pol kappa inh-1; Pol iota primer extension, TAMRA/BHQ fluorescence; Potency, µM, actives largely listed as inhibitors; hit rate 77% among 1,500
# Pol kappa inh-2: qHTS for Inhibitors of Polymerase Kappa: Confirmatory Assay for Cherry-picked Compounds; shares compounds with Pol eta inh-1; purified Pol-kappa, fluorescent strand-displacement substrate; Potency, µM, most hits filed as inhibitors; hit rate 76% among 920; AID 720501, 2013
# Pol eta inh-2: qHTS for Inhibitors of Polymerase Eta: Confirmatory Assay for Cherry-picked Compounds; Pol eta primer extension, TAMRA/BHQ fluorescence, 10 min; shares compounds with Pol eta inh-1; hit rate 64% among 2,600; Potency, µM, most hits filed as inhibitors; AID 720502, 2013
# FEN1 inh-2: qHTS Assay for the Inhibitors of FEN1: Confirmatory Assay for Cherry-picked Compounds | shares compounds with FEN1 inh-1 | FEN1 flap cleavage, TAMRA/BHQ2 fluorogenic DNA substrate | hit rate 79% among 880 | Potency, µM, most hits filed as inhibitors; further: nearly all actives have a fitted effect of over 60% in size
# A number is an active result; 0 = inactive; ? = inconclusive; - = no result given; [ ] = dose if it differs, or a comment. Shown are actives, neighbours in structure and some others; about 2.4% of the full set was active somewhere. The call rests on the fitted dose curve; in most records, active means well fitted curve in the direction sought with a large enough effect; inconclusive means small, poorly fitted or top-dose-only effect, or another doubt; inactive means no such curve, though single readings can be large; an effect the other way counts as inactive or inconclusive.
SMILES,Pol kappa inh-1,WRN helicase inh,FEN1 inh-1,POLB inh,Pol eta inh-1,POLI inh,POLI cherry-pick,Pol eta inh-2,FEN1 inh-2,others
Cn1cnc(S(=O)(=O)N2CCCC(C(=O)Nc3cccc(C#N)c3)C2)c1 (centres undefined),0,-,0,0,0,0,-,-,-,
Cc1ccc(/C=C/c2nc3sc(C(=O)O)c(C)c3c(=O)[nH]2)cc1[N+](=O)[O-],0,?,0,?,39.8µM,0,29.9,?,75.7,
CC(OC(=O)/C(C#N)=C/c1ccc(N(C)C)cc1)C(=O)N(C)c1ccccc1 (centres undefined),79.4µM,56.2µM,50.1µM,-,79.4µM,50.1µM,23.8,33.8,37.9,
Cc1cc(C)cc(-n2cccc2/C=C2/C(=N)N3C(=NC2=O)SN=C3S(C)(=O)=O)c1,0,0[11.6 µM],0,45µM,40µM,?,-,?,-,
COc1cc(OC)c(NC(=O)C(C)n2nc(-c3ccc(C)c(C)c3)ccc2=O)cc1Cl (centres undefined),0,-,0,0,0,0,-,-,-,
COC(=O)c1cc(O)cc(OC)c1Oc1cc(C)cc(O)c1C(=O)O,11.2µM,20µM,50.1µM,3.16µM,3.55µM,12.6µM,13.4,12,75.7,PGK validate=1.03µM
O=[N+]([O-])c1ccc(O/N=[N+](\[O-])N2CCN(c3ncccn3)CC2)c([N+](=O)[O-])c1,0,-,0,-,-,?,-,-,-,
Cc1cccc(NC(=O)CN2C(=O)N/C(=C\c3ccc(-c4cccc(C(=O)O)c4)o3)C2=O)c1,?,?,?,?,?,?,67,26.9,75.7,
O=C(N/N=C/c1ccc(-c2ccc(Cl)c(C(=O)O)c2)o1)c1cc2c(ccc3ccccc32)o1,31.6µM,20µM,39.8µM,?,11.2µM,17.8µM,75.2,19,21.3,
CC(=O)Nc1sc2c(c1-c1nc3ccccc3s1)CN(C(C)C)CC2,50.1µM,-,6.31µM,-,?,12.6µM,23.8,-,10.7,Pol kappa inh-2=16.8
CN(C)c1ccc(Nc2nc(N)c3ccccc3n2)cc1,0,0,0,0,0,0,-,-,-,PGK validate=13µM
COc1ccc(/C=c2\sc3nc(=O)c(C)nn3c2=O)c(OC)c1,0,0,0,0,0,0,-,-,-,
Nc1nc(Nc2ccccc2)nc2ccccc12,0,0,0,0,0,0,-,-,-,
O=C(c1coc(=O)c(Br)c1)N1CCOCC1,?,?,0,6.3µM,10µM,?,-,-,-,PGK validate=29µM
O=C(CSc1nc2ccccc2[nH]1)NC1CCCC1,?,?,0,14µM,40µM,?,-,?,-,
CCOc1cc(/C=C2\C(=O)N(CCC#N)N=C2C)ccc1OCC(N)=O,0,0,0,0,0,?,-,-,?,
CN(C)S(=O)(=O)c1cccc(NC(=S)N/N=C/c2ccc(O)c(O)c2O)c1,?,28.2µM,20µM,0,?,?,13.4,19,8.49,
CC(=O)Nc1sc2c(c1-c1nc3ccccc3s1)CCCN(C(C)C)C2,-,-,-,-,-,-,53.2,-,7.57,Pol kappa inh-2=11.9
Cc1ccc(C)c(N2CCN(C(=O)c3cc4c(=O)oc5ccccc5c4s3)CC2)c1,0,-,0,0,0,0,-,-,-,
COCCn1c(C)cc(C(=O)COC(=O)c2ccc3c(c2)NC(=O)CS3)c1C,0,0,0,0,?,0,-,-,-,
CC(=O)Nc1cccc(C(=O)/C=C/c2ccco2)c1,0,0,0,0,?,?,-,-,-,
Cc1ccc(N2C(=O)c3ccccc3C2C(=O)c2ccc(O)cc2O)cc1 (centres undefined),11.2µM,?,39.8µM,35.5µM,79.4µM,11.2µM,18.9,30.1,33.8,
COCCCNc1nc2cc(OC)c(OC)cc2c2nc(-c3ccccc3)nn12,0,0,0,0,0,0,-,-,-,
Cn1c(=O)c2c(ncn2CC(=O)Nc2cccc(Cl)c2Cl)n(C)c1=O,0,-,0,0,0,0,-,-,-,
O=C(c1cc(Br)c(Br)s1)N1CCOCC1,0,0,0,-,0,0,-,-,-,
SMILES,Pol kappa inh-1,WRN helicase inh,FEN1 inh-1,POLB inh,Pol eta inh-1,POLI inh,POLI cherry-pick,Pol eta inh-2,FEN1 inh-2,others
Cn1cccc1-c1nc2ccc(NC(=O)c3ccco3)cc2[nH]1,0,0,0,0,0,0,-,-,-,
CC(=O)N1CCCc2cc(S(=O)(=O)N3CCCC(C(=O)Nc4ccc(F)cc4F)C3)ccc21 (centres undefined),0,-,0,0,0,0,-,-,-,
CC(=O)Nc1sc2c(c1-c1nc3ccccc3s1)CCN(C)C2,-,-,-,-,-,-,37.7,-,5.36,
Cc1ccccc1C(=O)Nc1cccc(C(=O)OCc2cc(=O)n3ccsc3n2)c1,0,-,0,0,0,0,-,-,-,
O=C(NCc1ccc2c(c1)CCN2C(=O)c1ccncc1)c1cccc(Cl)c1,0,-,0,0,0,0,-,-,-,
COc1cc(-c2cc(=O)c3c(O)c(OC)c(OC)c(O)c3o2)ccc1O,25.1µM,?,?,7.08µM,7.08µM,?,7.52,26.9,33.8,
CC1=NN(c2ccccc2)C(=O)/C1=C\C=C1/N(C)c2ccccc2C1(C)C,0,0,?,0,0,0,-,-,-,
O=c1ccc2cc3ccoc3cc2o1,0,0,0,0,0,0,-,-,-,
CN1/C(=C\C=C2/SC(=S)NC2=O)C(C)(C)c2ccccc21,44.7µM,28.2µM,?,22.4µM,79.4µM,28.2µM,75.2,75.7,67.5,Pol kappa inh-2=37.7
Cc1c(Cl)cccc1NS(=O)(=O)c1ccc2c(c1)C1C=CCC1C(c1ccc(C(=O)O)cc1)N2 (centres undefined),2.82µM,31.6µM,25.1µM,22.4µM,2µM,?,37.7,6.75,60.1,

# High-throughput results as filed in PubChem BioAssay.
